D2 PAM-1 – positively modulates the human D2 dopamine receptor allosterically; potentiation, % at 10 µM; HEK293 T-REx D2, calcium flux, EC20 dopamine potentiation; P14416; 0.34% of 340,000 active; AID 485347;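 active = potentiation over 3 SD above the plate norm, cut at about 30% in these data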
Target sequence (P14416 whole entry, looked up): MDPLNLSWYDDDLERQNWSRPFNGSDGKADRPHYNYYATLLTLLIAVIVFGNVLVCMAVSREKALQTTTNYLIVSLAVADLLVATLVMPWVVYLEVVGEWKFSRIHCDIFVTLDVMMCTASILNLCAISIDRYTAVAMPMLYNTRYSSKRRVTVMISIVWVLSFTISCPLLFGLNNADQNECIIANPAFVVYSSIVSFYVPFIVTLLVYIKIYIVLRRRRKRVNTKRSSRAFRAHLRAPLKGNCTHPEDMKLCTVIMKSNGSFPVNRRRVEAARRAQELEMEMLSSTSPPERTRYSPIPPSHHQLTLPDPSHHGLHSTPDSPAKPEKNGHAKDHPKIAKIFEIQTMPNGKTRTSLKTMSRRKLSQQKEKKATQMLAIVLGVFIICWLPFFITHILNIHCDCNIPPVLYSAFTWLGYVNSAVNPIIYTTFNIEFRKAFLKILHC
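Using a no-wash calcium dye in inducible, force-coupled HEK293 Trex cells expressing D2, we tracked fluorescence each second for 180 s after compound, then for 180 s after EC20 dopamine to detect augmented signalling.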
D2 ag-1 – agonists of human D2 dopamine receptor. HEK293 T-REx D2 cells, calcium flux agonist mode. activation, % at 2 µM. 0.53% of 340,000 active. AID 485358;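 active = activation over 3 SD above normal in the single-dose calcium agonist read, cut at about 30% in these data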
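Calcium-flux readout, 1 cycle/sec over 180 s following compound pin transfer, in inducible HEK293 Trex D2 cells (force-coupled); dopamine controls included. Positive calcium responses during this window marked compounds as potential agonists.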
D2 PAM-2 – positive allosteric modulators of human D2 dopamine receptor. DiscoveRx D2 beta-arrestin cells, luminescence, 90 min; 100% = 57 uM dopamine signal. potentiation, % (concentration not given with the values). 0.23% of 360,000 active. AID 624464; in the data active = potentiation above about 50%; inconclusive = mostly about 30% to 49%
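D2 cells co-treated with compound plus 50 nM dopamine (EC20) for 90 min at 37 deg C to detect potentiation. Beta-arrestin recruitment was read as enzyme-fragment luminescence after 1 h at ambient temperature. Full response was set by 57 uM dopamine.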
D2 antagonist – antagonists of human D2 dopamine receptor; P14416; HEK293 TREx D2 cells, calcium flux, dopamine EC80; inhibition, % at 10 µM; 2% of 340,000 active; AID 485344; in the data active = inhibition above about 30%; inactive = below that, where a call was filed
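Tetracycline-induced HEK293 TREx cells expressing D2 receptor forced-coupled to calcium signalling, loaded with no-wash calcium dye. Compounds added and calcium flux read 180 s, then dopamine added at EC80 and read a further 180 s.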
D2 ag-2 – agonists of human D2 dopamine receptor (beta-arrestin); activation, % (test concentration not listed); DiscoveRx PathHunter D2 beta-arrestin, luminescence, 90 min; 100% = 57 uM dopamine signal; 0.084% of 360,000 active; in the data active = activation above about 40%; inconclusive = between about 15% and that limit
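DiscoveRx PathHunter D2 beta-arrestin cells (2,100/well) attached overnight, then compound-stimulated 90 min at 37 C in HBSS/10 mM HEPES/0.1% Tween-20 buffer; beta-galactosidase complementation read by luminescence after 1 h at ambient temperature. Dopamine 57 uM final (EC100) as control.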
Numbers stand for hits; 0 = inactive; ? = inconclusive; - = no result shown. Compounds with a hit are over-represented: about 2.4% of the library has one in this group of screens.

SMILES	D2 PAM-1	D2 ag-1	D2 PAM-2	D2 antagonist	D2 ag-2
CCCCNCC1CCCO1 (stereo not given)	0	0	0	69.6	0
CCCC(c1nnnn1CS(=O)(=O)c1ccc(C)cc1)N1CCN(c2ccc(F)cc2)CC1 (stereo not given)	-	0	0	59	0
Cc1ccc(S(=O)(=O)N(C)C)cc1NC(=S)N1CCCCC1CO (stereo not given)	0	0	0	39.0	0
COc1ccc(C)cc1NC(=O)c1cc(S(=O)(=O)N2CCC(C)CC2)ccc1F	0	0	-	-	-
CC(=O)Oc1ccc(N2C(=O)C3C4C=CC(CC4)C3C2=O)cc1[N+](=O)[O-] (stereo not given)	0	0	0	62	0
O=C1CC(N2CCOCC2)C(=O)N1c1ccccc1Cl (stereo not given)	56.8	0	0	0	0
CCC1=C(OC(=O)N(CC)CC)N2C(=O)OC(=NCC(=O)OC)[C@]2(Cc2ccccc2)[C@H]2C1=CC[C@H]1C(=O)N(C)C(=O)[C@H]12	0	0	0	0	0
COCC(=O)N/N=C/c1c(C)[nH]n(-c2ccccc2)c1=O	32.9	0	0	0	0
Cc1ccc(N=c2c([N+](=O)[O-])nn(-c3ccc4c(c3)OCCO4)n2O)cc1F	0	0	57.6	0	?
COc1ccc(OC(=O)c2nc(SCc3ccccc3F)ncc2Cl)cc1	0	0	-	-	-
CCOC(=O)C1(CC2CCCCO2)CCN(C(=O)Nc2ccc(C(=O)OC)cc2)CC1 (stereo not given)	0	0	0	31.9	0
CCCN1C(=O)/C(=C/c2ccc(N3CCOCC3)cc2)NC1=S	-	0	0	0	0
COc1ccc(OC)c(-c2nc(C(=O)NC3CCN(Cc4ccccc4)CC3)cc3c2[nH]c2ccccc23)c1	0	0	0	81	0
COc1ccccc1C(=O)Nc1ccccc1C(=O)OCc1cc(=O)n2ccsc2n1	0	0	-	-	-
Cc1ccc(NC(=O)Cn2c(=O)n(Cc3ccc4c(c3)OCO4)c(=O)c3oc4ccccc4c32)cc1C	0	0	-	-	-
COc1ccccc1N1CCN(Cc2nc(N)nc(Nc3ccc(C)c(Cl)c3)n2)CC1	-	0	0	55	0
Cc1oc(-c2cccc(Cl)c2)nc1CN1CCC(C(=O)NCCCN2CCN(c3cccc(Cl)c3)CC2)CC1	0	-	-	-	-
Cc1cccc(Cn2c(COc3ccccc3)nc3ccccc32)c1	0	0	-	-	-
COc1ccc(C2N(S(=O)(=O)c3ccc(C)cc3)CCN2S(=O)(=O)c2ccc(C)cc2)cc1	0	0	0	36.4	0
Oc1ccc2ccccc2c1C=NC12CN3CCN(CN(C3)C1)C2	-	-	102	-	0
N#C/C(=C\c1c(Cl)cccc1Cl)c1nc2ccccc2o1	0	0	57.9	0	?
CSc1nc(Cl)cc(=O)[nH]1	0	0	0	0	0
COc1cccc(CN2CCN(C(=O)c3cccc(OC)c3)CC2)c1	0	0	0	0	0
Cc1cc2nnc(SCC(=O)N3C(C)CCCC3C)n2c(N)n1 (stereo not given)	36.5	0	0	30.4	0
Cc1ccc(F)cc1NC(=O)CCOc1ccccc1	0	0	0	31.6	0
SMILES	D2 PAM-1	D2 ag-1	D2 PAM-2	D2 antagonist	D2 ag-2
Cc1cc2oc(C(=O)N(Cc3ccccc3)C3CCS(=O)(=O)C3)cc(=O)c2cc1C (stereo not given)	0	0	-	-	-
Nc1nc(Nc2cccc(F)c2)nc(N2CCOCC2)c1[N+](=O)[O-]	0	0	0	0	0
Cc1cc(/C=C2\NC(=S)N(C)C2=O)ccc1N1CCCC1	0	69.3	0	41.7	0
Cc1ccc(NC(=O)c2ccc(NC(=O)N3CCSc4nc(C)cc(C)c43)cc2)c(Cl)c1	0	0	-	-	-
CCc1ccc(-c2cc(C)no2)cc1S(=O)(=O)N1CCN(c2ccc(F)cc2)CC1	0	0	0	36	0
CCCOc1ccccc1C(=O)N1CCCCC1CCN1CCCCC1 (stereo not given)	0	0	-	-	-
Cc1ccc(Nc2sc(C(=O)c3ccccc3)c(N)c2S(=O)(=O)c2ccccc2)cc1Cl	0	0	-	-	-
COc1ccc(Nc2cc3n(c(=O)n2)CCc2cc(OC)c(OC)cc2-3)cc1	0	0	0	0	0
CCN(Cc1ccc2c(c1)OCCO2)C(=O)CN1C(=O)NC2(CCCCC2)C1=O	0	0	0	41	0
CSc1ccc(CCNC(=O)Cn2ncc3c(=O)oc4ccc(C)cc4c32)cc1	-	0	-	-	-
Cc1nn(-c2ccccc2)c(C)c1/C=N/NC(=O)CSc1nnc(-c2ccccc2)n1-c1ccc(Cl)cc1	35	0	0	0	0
N/C(=N\OC(=O)c1ccc(Cl)cc1Cl)c1ccccn1	0	0	0	0	0
COc1ccc(CNCc2ccc(C(=O)O)s2)cc1	0	0	-	-	-
CN1C(=O)C2CCCCN2c2ccc(C(=O)NCc3ccccc3Br)cc21 (stereo not given)	0	-	-	-	-
CC(C)CCn1c(=O)c2sccc2n2c(CCCC(=O)Nc3ccc(F)c(Cl)c3)nnc12	0	0	-	-	-
O=C(Nc1ccccc1-c1ccccc1)NC1CC2CCCC(C1)N2CCc1ccccc1 (stereo not given)	0	0	0	0	0
O=[N+]([O-])c1ccccc1OCC(O)CN1CCN(CC(O)COc2ccccc2[N+](=O)[O-])CC1 (stereo not given)	0	0	0	92	0
COc1ccc(CNC(=O)CCC(=O)N2CCN(C(C)=O)CC2)cc1	0	0	0	0	0
CCCCCn1cnc2c(=S)nc(N)[nH]c21	0	0	0	49	0
O=C(CNC(=O)c1cccs1)N/N=C/c1c(F)cccc1Cl	0	0	0	30.5	0
COc1ccccc1N1CCN(Cc2nc(N)nc(Nc3ccccc3)n2)CC1	0	0	0	34.0	0
Cn1cc(-c2cc3n(n2)CCC(=O)N3CCCC(=O)NCc2ccc(F)cc2)c2ccccc21	0	0	-	-	-
O=C(NCCCc1ccccc1)c1ccc(F)cc1	0	0	0	0	0
O=C(O)CC1S/C(=N\N=C2CCCCCCC2)N(c2ccccc2)C1=O (stereo not given)	0	0	0	0	0
Cc1ccc(CNC(=O)Cn2cnc3cc([N+](=O)[O-])ccc3c2=O)cc1	0	0	54	0	0
SMILES	D2 PAM-1	D2 ag-1	D2 PAM-2	D2 antagonist	D2 ag-2
CCOc1ccc(S(=O)(=O)Nc2cc(Cl)ccc2OC)c2cccnc12	0	0	-	-	-
O=C1N/C(=N\S(=O)(=O)Cc2ccccc2)S/C1=C/c1cc([N+](=O)[O-])ccc1O	0	59	0	31	0
O=C(Nc1cccnc1Cl)c1cc(-c2ccc(F)cc2)on1	34	0	0	0	0
Cc1ccc(S(=O)(=O)N2CCOCC2)cc1C(=O)OC1CCOC1=O (stereo not given)	0	0	0	41	0
Cc1cc(=O)[nH]c(SCC(=O)Nc2ccc3c(c2)CCC3)c1C#N	0	0	0	35.7	0
COc1ccc(Cc2nnc(SCC(=O)N(C)c3ccccc3)o2)cc1	0	0	0	66	0
Cc1nc(Cl)sc1C(=O)Nc1ccc(Cl)cc1	0	0	0	40.2	0
Nc1nnc(SCC(=O)NNC(=O)c2ccccc2)s1	0	0	0	37.2	0
